Key:
Type in all cases: functional
Plasmodium falciparum [1] = assay: GSK_TCMDC: Inhibition of Plasmodium falciparum 3D7 in whole red blood cells, using parasite LDH activity as an index of growth. Test compounds present at 2uM
Plasmodium falciparum [2] = assay: GSK_TCMDC: Inhibition of Plasmodium falciparum Dd2 in whole red blood cells, using parasite LDH activity as an index of growth. Test compounds present at 2uM
HepG2 = assay: GSK_TCMDC: Percent inhibition of human HepG2 cell line. Test compounds present at 10uM.

SMILES	Inhibition (Plasmodium falciparum [1]) [%]	Inhibition (Plasmodium falciparum [2]) [%]	Inhibition (HepG2) [%]
CC(=O)Nc1ccc(C(=O)Nc2ccc(-c3csc(-c4nc5ccccc5[nH]4)c3)cc2)cn1	93	0	11
Cc1cc(N[C@@H](Cc2ccccc2)C(=O)Nc2ccccc2)nc(NCCN2CCCC2)n1.O=C(O)C(F)(F)F	94	0	8
COc1ccc2nccc([C@@H](O)CN3CCC(NCc4cc5ccccc5cn4)CC3)c2n1.O=C(O)C(=O)O	93	14	3
COc1cccc(OC2CCN(C(=O)c3ccc(-c4ccc(N5CCCC5=O)cc4C)cc3)CC2)c1	85	80	42
CN1CCC(Oc2cc(NC(=O)Nc3ccc(-c4ccncc4)c(Cl)c3)ccc2Cl)CC1	99	100	23
O=C(O)C(F)(F)F.O=S(=O)(NCCN1CCCC1)c1ccc(-c2ccc(CNCc3ccsc3)cc2)s1	99	40	31
CS(=O)(=O)NCCCNCc1cccc(-c2cccc(-c3nc4cc(C(F)(F)F)ccc4[nH]3)c2)c1.O=C(O)C(F)(F)F	99	100	17
CC1CCCCN1S(=O)(=O)c1ccc(NC(=O)c2cc(-c3ccccc3O)n[nH]2)cc1 (stereo not drawn)	90	96	26
COc1cc(C(=O)N2CCOC(CCN3CCc4c(c5ccccc5n4C)C3)(c3ccc(Cl)c(Cl)c3)C2)cc(OC)c1OC (stereo not drawn)	87	68	16
O=C(CCCCCNC(=O)c1ccc(O)c(-c2ccc(Cl)c(Cl)c2)c1)NC1CCCCCC1	92	3	0
COc1cc2nc(NCC3CCCO3)n3nc(-c4ccccc4)nc3c2cc1OC (stereo not drawn)	92	97	0
Cc1cccc2nc(-c3ccc(-c4ccc(NC(=O)NC5CC5c5ccccc5)cc4)cc3)[nH]c12 (stereo not drawn)	96	3	28
CCC(ON1C(N)=NC(N)=NC1(C)C)c1ccccc1 (stereo not drawn)	96	0	61
C=CCc1cc(Cc2cnc(N)nc2N)c2ccc(C)nc2c1OC	96	0	11
CC[C@H](C)CNC(=O)c1cccc(-c2cccc(CNCC3CNCCCO3)c2)n1.O=C(O)C(F)(F)F (stereo partly drawn)	91	54	15
COc1cccc(CN2CCCC(CCC(=O)Nc3ccc(C(F)(F)F)cc3)C2)c1O (stereo not drawn)	98	97	15

SMILES	Inhibition (Plasmodium falciparum [1]) [%]	Inhibition (Plasmodium falciparum [2]) [%]	Inhibition (HepG2) [%]
COc1ccccc1C1CCN(C2CCC(NC(=O)/C=C/c3cccc(Cl)c3F)CC2)CC1 (stereo not drawn)	96	19	50
CCNc1cc(C)nc(Nc2ccc(NC(=O)c3ccccc3Cl)cc2)n1	100	52	48
COc1cc(C)ccc1N1CCN(CCCCNC(=O)c2ccc(NC(=O)c3ccc(Cl)cc3)cc2)CC1	99	31	30
COc1cccc(CCc2ccc(O)c3c2C[C@H]2C[C@H]4[C@H](N(C)C)C(O)=C(C(N)=O)C(=O)[C@@]4(O)C(O)=C2C3=O)c1.Cl	93	67	43
CN1CCN(Cc2ccc(-c3ccc4c(Nc5ccc(Oc6ccccc6)cc5)ccnc4c3)o2)CC1	99	99	23
COc1cccc2cc(C(=O)N[C@@H](CC(C)C)C(=O)N[C@H](C=NN3CCOC3=O)Cc3ccccc3)oc12	96	70	6
Cc1cc(NC(=O)c2sc3ccccc3c2O)no1	96	25	6
CC(C)C[C@H](NC(=O)c1ccc(OCCN2CCOCC2)cc1)C(=O)N[C@H](/C=N/N(C)C(=O)c1ccccc1)CCc1ccccc1	91	72	8
O=S(=O)(Nc1cccc(CCN2CCC(N3CCCCC3)CC2)c1)c1ccc(Cl)cc1	94	23	18
Br.Cc1cc(Br)c(OCCCON2C(=N)N=C(N)NC2(C)C)c(Br)c1	95	97	62
CCN(CC)c1cc(C)c2cc(NC(=O)c3cc(=O)c4ccccc4o3)ccc2n1	97	67	14
COc1cccc(O)c1CN1CCC2(CCCN(Cc3ccc(F)cc3)C2)C1 (stereo not drawn)	98	72	21
COc1ccc2c(c1C1CCN(CCCCNC(=O)c3ccc(NC(=O)c4ccc(Cl)cc4)cc3)CC1)CCCC2	100	99	19
Cc1cc(NC(=O)c2cccs2)ccc1OC1CCN(Cc2ccc(C#N)cc2)CC1.O=C(O)C(F)(F)F	94	92	34
COc1ccc2nccc([C@@H](O)CN3CCC(NCc4cc5cccc6c5n(c4=O)CCC6)CC3)c2c1.O=C(O)C(=O)O	98	97	33

Reference: ChEMBL document CHEMBL1157539, “Thousands of chemical starting points for antimalarial lead identification” (Nature, 2010)
